The values below come from PubChem BioAssay (Tox21).

Test [1] can be described thus: qHTS assay to identify small molecule agonists of the vitamin D receptor (VDR) signaling pathway - cell viability counter screen (AID 743224). Note: nearly all actives have a fitted effect of over 50% in size. Note: potency is the fitted concentration of half-maximal effect. Summed up: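 VDR-bla cell line, quantitative HTS format; 16 h compound incubation (37C, 5% CO2); ATP-based CellTiter-Glo luminescence measured in the reporter assay wells.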
A general note: qHTS replaces the single test concentration by a dilution series.

A short description of test [2]: qHTS assay to identify small molecule antagonists of the vitamin D receptor (VDR) signaling pathway - cell viability counter screen (AID 743225). Note: nearly all actives have a fitted effect of over 50% in size. Note: potency is the fitted concentration of half-maximal effect. The gist of the method:
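HEK293T VDR-bla; cpd + 1a,25-(OH)2D3 3 nM final, 16 h 37C/5% CO2; B/G FRET substrate 2 h RT; then CellTiter-Glo 30 min RT, luminescence.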

Test [3] can be described thus: qHTS assay to identify small molecule agonists of the NFkB signaling pathway - cell viability counter screen (AID 1159515; calls by dose curve; note: nearly all actives have a fitted effect of over 55% in size; note: potency is the fitted concentration of half-maximal effect). The gist of the method:
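Viability in NFkB-bla ME-180 cells was measured by CellTiter-Glo luminescence, 30 min room temperature, in wells already treated 5 hr with compounds and read for reporter FRET.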

Test [4] is described as follows: qHTS assay to identify small molecule agonists of the endoplasmic reticulum stress response signaling pathway (AID 1159516; active = well fitted activation curve with a large enough effect in the signal ratio in the repeat runs, not every such curve was filed as active; the % refers to the signal ratio). The gist of the method: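 ER stress element reporter (bla) in HeLa. 1,500 cells/well, overnight attachment; 5 hr compound; 2 hr RT substrate; dual-emission fluorescence.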
Test [5] is described as follows: qHTS assay to identify small molecule agonists of the endoplasmic reticulum stress response signaling pathway - cell viability counter screen (AID 1159517; calls by dose curve;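 note: HeLa cells carrying an ER stress response element beta-lactamase reporter; series mostly up to about 61 µM; nearly all actives have a fitted effect of over 50% in size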). The gist of the method: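 Luminescence readout: CellTiter-Glo, 30 min RT, same wells as the ESRE-bla reporter read. HeLa ESRE-bla, 1,500 cells/well, o/n 37 C; cpd 5 hr 37 C/5% CO2.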
Test [6] can be described thus: qHTS assay to identify small molecule antagonists of the retinoid-related orphan receptor gamma (ROR-gamma) signaling pathway - cell viability counter screen (AID 1159520). Note: nearly all actives have a fitted effect of over 50% in size. Note: potency is the fitted concentration of half-maximal effect. The gist of the method: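 Tet-on ROR gamma CHO cells (1,000/well) were plated 4 hr, given compounds in DMSO for 2 hr at 37 C, then induced with 1 uM final doxycycline for 16 hr. Viability was read as ATP by CellTiter-Glo luminescence after 30 min.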

A short description of test [7]: qHTS assay to identify small molecule agonists of the AP-1 signaling pathway - cell viability counter screen (AID 1159525; calls by dose curve; note: nearly all actives have a fitted effect of over 55% in size; note: potency is the fitted concentration of half-maximal effect). Summed up: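 ME-180 AP-1-bla, 2500 cells/well, Opti-MEM + 0.5% dialyzed FBS; overnight 37 °C; cpd 15-pt titration, 5 h 37 °C; CellTiter-Glo 30 min RT; luminescence read; normalised to TOAB and DMSO controls.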
Test [8] can be described thus: qHTS assay to identify small molecule agonists of the AP-1 signaling pathway (AID 1159526; calls by dose curve; note: potency is the fitted concentration of half-maximal effect).
Test [9] can be described thus: qHTS assay to identify small molecule agonists of the RXR signaling pathway - cell viability counter screen (AID 1159529). Note: nearly all actives have a fitted effect of over 50% in size. Note: potency is the fitted concentration of half-maximal effect. Summed up: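 Steps: seed RXR-alpha-UAS-bla HEK 293T cells in assay medium containing 2% charcoal-stripped FBS; incubate 5 hr; add compounds in DMSO; incubate 16 hr at 37 C; after the bla read, add CellTiter-Glo and read luminescence at 30 min.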

Test [10] can be described thus: qHTS assay to identify small molecule antagonists of the retinoid acid receptor (RAR) signaling pathway - cell viability counter screen (AID 1159551). Note: nearly all actives have a fitted effect of over 35% in size. Note: potency is the fitted concentration of half-maximal effect. Summed up: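 Following overnight attachment, C3RL4 reporter cells received DMSO-dissolved compounds and then retinol (1 uM final). Six hours later at 37 C, ATP content was measured by CellTiter-Glo luminescence.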
The target in test [11] is Nuclear receptor ROR-gamma (Homo sapiens) (UniProt P51449). Nature of the test: qHTS assay to identify small molecule antagonists of the retinoid-related orphan receptor gamma (ROR-gamma) signaling pathway (AID 1159521). The gist of the method: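 Cells were plated, rested 4 h at 37 C, exposed to compounds for 2 h, then given 1 uM final doxycycline hyclate to induce RORγ expression. After 16 h, ONE-Glo luminescence from the ROR response element reporter was measured.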

Test [12] has as its target Retinoic acid receptor RXR-alpha (Homo sapiens) (UniProt P19793). In words: qHTS assay to identify small molecule agonists of the RXR signaling pathway (AID 1159527; calls by dose curve; note: nearly all actives have a fitted effect of over 35% in size; note: potency is the fitted concentration of half-maximal effect). Summed up: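 Cells plated at 2,000/well, rested 5 hr at 37 C, pin-dosed with DMSO compound solutions, incubated 16 hr, then loaded with B/G FRET substrate for 2 hr at RT before dual-emission fluorescence reading.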

The nature of test [13]: qHTS assay to identify small molecule antagonists of the retinoic acid receptor (RAR) signaling pathway (AID 1159552; note: nearly all actives have a fitted effect of over 50% in size). The gist of the method: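 Retinol at 1 uM final stimulated RARE-luciferase expression in C3RL4 cells exposed to test compounds for 6 hr at 37 C. Reduced luminescence, read 30 min after detection reagent, indicated pathway antagonism.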
A short description of test [14]: qHTS assay to identify small molecule agonists of the retinoic acid receptor (RAR) signaling pathway (AID 1159553). Summed up: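 Cell line C3RL4, RARE luciferase reporter. Treatment: compounds in DMSO, 6 hr, 37 C, 5% CO2, after overnight plating. Detection: luminescence, 30 min RT after reagent.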

Several values for one entry are separate records, joined by “and”; a condition that tells them apart may be missing. Identical values can stand only once. Records with an inconclusive call do not appear. Where a structure was tested more than once in an assay, its records may differ in their call. Activity calls are given as the source filed them. Unless noted, calls come from the whole dose curve; as a rule, active = well fitted curve in the direction sought with a large enough effect in the repeat runs; inconclusive = weak or mixed curves; inactive = no such curve, though single readings can be large; an effect the other way counts as inactive or inconclusive.

Retinoic acid receptor RXR-alpha (Homo sapiens), sequence (P19793 whole entry, looked up): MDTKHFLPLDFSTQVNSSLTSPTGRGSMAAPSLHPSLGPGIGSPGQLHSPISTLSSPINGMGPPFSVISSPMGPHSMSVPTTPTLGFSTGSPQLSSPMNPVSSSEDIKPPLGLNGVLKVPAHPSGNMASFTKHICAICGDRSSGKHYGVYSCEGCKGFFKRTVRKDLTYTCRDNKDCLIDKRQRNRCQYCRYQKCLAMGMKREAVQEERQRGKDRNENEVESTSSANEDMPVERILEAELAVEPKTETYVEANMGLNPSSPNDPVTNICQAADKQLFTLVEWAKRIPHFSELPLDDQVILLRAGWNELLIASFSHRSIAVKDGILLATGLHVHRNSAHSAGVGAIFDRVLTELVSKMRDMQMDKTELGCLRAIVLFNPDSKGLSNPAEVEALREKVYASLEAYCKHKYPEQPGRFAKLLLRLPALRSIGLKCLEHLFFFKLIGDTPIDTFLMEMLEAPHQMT

Turning to `CCCCn1cc[n+](C)c1`, the Potency result in test [1], in [2], in [3], in test [5], in test [6] and in [7] was “inactive” in each case. For the same compound, the Potency result in test [8], in test [9] and in test [10] was “inactive” in each case. In addition, the outcome in [4] was inactive.
Take `CCCCCCCCCCCCn1cc[n+](C)c1`: the Potency is 34.8 µM (active) and inactive in test [3]; 49.4 µM (active) and inactive in test [7]; “inactive and 43.4 µM (active)” in [8]; 49 µM (active) and inactive in test [10]. Moreover, in test [4], the compound was classed as inactive.
Turning to `CC(Cl)(Cl)C(=O)O`, the Potency entry in test [1], in [2], in test [3], in test [5], in [6] and in [11] was “inactive” each time. For the same compound, the Potency entry in test [7], in [8], in test [9] and in [10] was “inactive” each time. For the same compound, in test [4], the result was inactive.
Consider `CCC[N+]1(C)CCCC1`, for which the Potency result in [1], in test [2], in test [3], in test [5], in test [6] and in test [11] was “inactive” each time. The Potency result in [7], in test [8], in test [9] and in [10] was “inactive” throughout. In test [4], the compound was called inactive.
Regarding `Nc1ccccc1`, the Potency result in test [1], in [2], in test [3], in test [5], in [6] and in [11] was “inactive” in each case. Further, the Potency entry in test [7], in test [8], in test [9] and in test [10] was “inactive” each time. In addition, the call in test [4] was inactive.
Turning to `O=c1nc(O)n(Cl)c(=O)n1Cl`, the Potency result in [1], in [2], in [3], in [5], in test [6] and in test [11] was “inactive” each time. The Potency entry in test [7], in test [8], in test [9] and in test [10] was “inactive” in each case. Also, the compound was called inactive in test [4].
`CCCCCCCCCCCC(=O)O`: the Potency entry in test [1], in [2], in test [3], in [5], in test [6] and in test [7] was “inactive” in each case. For the same compound, the Potency result in [8], in [9], in [10], in test [13] and in test [14] was “inactive” each time. In addition, in test [4], the compound was classed as inactive. Also, the Potency in [12] is 55.1 µM (active) and 63 µM (active).
In the case of `CCCC[n+]1ccc(C)cc1`, the Potency entry in [1] was “inactive and 43.4 µM (active)”; in test [2], “inactive and 48.7 µM (active)”; in test [6], “inactive and 60.8 µM (active)”; in test [7], “inactive and 48.7 µM (active)”; in [8], 13.8 µM (active) and inactive; in test [9] it was “inactive and 34.5 µM (active)”. Moreover, the Potency result in test [3], in test [5], in test [10] and in [14] was “inactive” each time. For the same compound, in test [4], the outcome was inactive.
For the compound `COc1ccc(N)cc1`, the Potency entry in test [1], in test [2], in test [3], in test [5], in test [6] and in test [11] was “inactive” in each case. In addition, the Potency entry in [7], in test [8], in test [9] and in [10] was “inactive” each time. For the same compound, in [4], the compound was called inactive.
For the compound `O=[N+]([O-])O`, the Potency result in test [1], in [2], in test [3], in test [5], in test [6] and in [7] was “inactive” throughout. The Potency result in test [8], in [9], in [10] and in test [14] was “inactive” each time. For the same compound, in [4], the result was inactive. In addition, the Potency entry in [12] is “inactive and 21.9 µM (active)”.
As to `CCCC[N+]1(C)CCCC1`, the Potency entry in [1], in test [2], in [3], in [5], in [6] and in test [11] was “inactive” each time. The Potency result in test [7], in test [8], in test [9] and in test [10] was “inactive” throughout. Further, in [4], the compound was classed as inactive.
As to `O=C(O)CC(O)(CC(=O)O)C(=O)O`, the Potency result in test [1], in test [2], in [3], in [5], in test [6] and in test [7] was “inactive” each time. For the same compound, the Potency result in test [8], in test [9] and in [10] was “inactive” throughout. In addition, in test [4], the compound was classed as inactive.
On to `CCCCCCCCCCCCOS(=O)(=O)O`, for which the Potency result in test [1], in test [3], in test [5], in test [6], in test [8] and in test [10] was “inactive” in each case. The Potency in [2] is 34.7 µM (active) and inactive; in test [7] it was 55 µM (active) and inactive; in [9], 34.7 µM (active) and 21.9 µM (active) and inactive. Besides, the compound was classed as inactive in test [4].
As to `CCCC[N+]1(C)CCCCC1`, the Potency entry in [1], in test [2], in test [3], in test [5], in test [6] and in test [11] was “inactive” throughout. Also, the Potency result in test [7], in test [8], in test [9] and in test [10] was “inactive” in each case. In test [4], the result was inactive.
